USP1 inh – USP1/UAF1 (human) deubiquitinase inhibition; O94782; recombinant USP1/UAF1, Ub-Rhodamine cleavage fluorescence; Potency, µM (highest dose often 57.1 µM), without a hit: at the highest dose activity change, negative = inhibition, hits mostly inhibitors; 390,000 compounds, 0.23% hits; also: potency is read from the fitted curve at half-maximal effect; % is scaled to controls: 0 for no effect and ±100 for the full control effect; nearly all actives have a fitted effect of over 60% in size
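High-throughput fluorogenic screen: 1nM USP1/UAF1 complex, Ub-Rho substrate 150nM final, 50mM HEPES pH 7.8 with 0.5mM EDTA, 0.1 mg/ml BSA, 1mM TCEP and 0.01% Tween-20.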
USP2a block – USP2a (human) protease inhibition; O75604; USP2 core, Ub-CHOP2 coupled fluorogenic reporter, 485/531; Potency, µM (doses to about 38.3 µM), without a hit: at the highest dose activity change, negative = inhibition, most hits filed as inhibitors; 330,000 compounds, 0.01% hits; AID 463254;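 also: potency is read from the fitted curve at half-maximal effect; plate controls were DMSO wells for no effect and full inhibition by NEM control for full effect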
Target sequence (O75604 whole entry, looked up): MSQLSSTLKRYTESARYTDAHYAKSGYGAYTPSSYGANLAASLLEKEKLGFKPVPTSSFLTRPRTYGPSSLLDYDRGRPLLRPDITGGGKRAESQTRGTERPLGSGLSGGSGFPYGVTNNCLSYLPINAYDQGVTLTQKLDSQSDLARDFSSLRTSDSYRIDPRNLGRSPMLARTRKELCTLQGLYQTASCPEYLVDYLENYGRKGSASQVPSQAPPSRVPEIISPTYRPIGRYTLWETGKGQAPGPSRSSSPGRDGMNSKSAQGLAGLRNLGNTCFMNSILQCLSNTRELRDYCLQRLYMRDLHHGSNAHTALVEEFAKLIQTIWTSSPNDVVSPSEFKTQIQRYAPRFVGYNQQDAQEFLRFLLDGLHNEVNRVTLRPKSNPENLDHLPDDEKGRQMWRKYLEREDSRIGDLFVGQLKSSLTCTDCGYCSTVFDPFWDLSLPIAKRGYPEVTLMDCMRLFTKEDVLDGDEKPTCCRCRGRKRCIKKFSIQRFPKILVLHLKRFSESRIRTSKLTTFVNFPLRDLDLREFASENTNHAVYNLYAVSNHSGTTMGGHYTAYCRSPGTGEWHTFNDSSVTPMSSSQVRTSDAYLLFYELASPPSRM
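Cell-free coupled assay: 10nM USP2 core preincubated 30min RT with compound in Tris-HCl pH 8.0/CaCl2/CHAPS buffer, then 25nM Ub-CHOP2 and 25nM reporter substrate; fluorescence (Ex 485/Em 531) read after 60min RT, normalized to NEM inhibition, concentration-response curves fitted.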
IL-1B inflam inh – blocks inflammasome-driven IL-1 beta release | THP-1 LPS/ATP IL-1B secretion, AlphaLISA, 16 h; active compounds read low | activity change, % at 57.5 µM | 360,000 compounds, 4.7% hits; in the data active = activity change below about -50%; inconclusive = mostly about -30% to -49%; also: % is scaled to controls: 0 for no effect and ±100 for the full control effect
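THP-1 cells pretreated 1 hr with compounds (up to 57.5 uM final), then stimulated with LPS (250 ng/mL final) plus ATP (1.25 mM final); secreted IL-1B measured by AlphaLISA after 16 hr, decreased signal indicating inhibition.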
S2 tox – viability counter-screen for ATXN expression inhibitors. S2 cells (HEK-293 line with an ATXN2-luciferase reporter) viability, CellTiter-Fluor protease fluorescence, 24 h. Potency, µM (series often up to 56.7 µM), usual class: cytotoxic. 400,000 compounds, 0.49% hits; also: potency is read from the fitted curve at half-maximal effect; nearly all actives have a fitted effect of over 40% in size
ATXN2 expr inh – inhibitors of ATXN2 expression; HEK-293 ATXN2-luciferase reporter, luminescence, 24 h; Potency, µM (doses to about 57 µM), without a hit: at the highest dose activity change, negative = inhibition, usual class: inhibitors; 360,000 compounds, 0.72% hits; also: potency is read from the fitted curve at half-maximal effect; % is scaled to controls: 0 for no effect and ±100 for the full control effect; nearly all actives have a fitted effect of over 55% in size
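ATXN2-luciferase reporter cells (luciferase flanked by upstream and downstream ATXN2 gene portions) were treated 24 h at 37 °C with compounds at up to 57 uM. SteadyGlo luminescence gave expression; GF-AFC fluorescence gave viability.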
Starred values were filed as active, the others as inactive; i = inactive; ? = inconclusive; nt = no result given; ! = a repeat was not active; [ ] = dose if it differs, or a comment. In the library only some 4.8% were active in any assay of this set; here they are far more common. Unless noted, calls follow the shape of the dose curve; as a rule, active = well fitted curve in the direction sought with a large enough effect; inconclusive = small, poorly fitted or top-dose-only effect, or another doubt; inactive = no such curve, though single readings can be large; an effect the other way counts as inactive or inconclusive.

SMILES	USP1 inh	USP2a block	IL-1B inflam inh	S2 tox	ATXN2 expr inh
CC(C)(C)OC(=O)[C@H](Cc1ccccc1)NC(=O)c1nc[nH]c1C(=O)N[C@@H](Cc1ccccc1)C(=O)OC(C)(C)C	-18.6%	-15.2%	-18.8	?	?
COc1ccc(Cc2nnc(SCC(=O)Nc3cc(Cl)ccc3C)[nH]c2=O)cc1	-2.3%	-0.9%	18.1	i	-1.8%
O=C(NCC1CCCO1)c1cc2cc(Cl)ccc2[nH]1 (centres undefined)	6.2%	1.3%	-72.8*	i	9.4%
CC(=O)N1CCN(C(=O)CNC(=O)c2ccc(C)s2)CC1	-5.1%	nt	4.1	i	-0.8%
C=C1C(=O)[C@]23C[C@H]1CC[C@H]2[C@]1(C)[C@@H](OC(C)=O)CC[C@@](C)(C(=O)O)[C@H]1C[C@@H]3O	nt	nt	-78.3*	nt	3.16µM*
O=C(c1ccc(Cl)c(S(=O)(=O)N2CCOCC2)c1)N1CCc2ccccc2C1	3.6%	3.5%	-63.7*	i	-11.1%
CNCCC=C1c2ccccc2C=Cc2ccccc21	-14.1%	nt	-51.2*	?	-13.2%
CCOc1ccccc1C(=O)Nc1cccc(-c2ccc(N3CCOCC3)nn2)c1	-8.7%	1.9%	-62.3*	i	33.1%
O=C(C=Cc1ccccn1)c1ccccc1	-10.0%	nt	-97.6*	nt	?
CN(C)c1ccc(N/C=C/C(=O)c2ccccc2)cc1	0.9%	1.1%	-10.7	i	?
Nc1nc(CSc2ccc(Cl)cc2)nc(N2CCCCC2)n1	-18.5%	-2.0%	-58.9*	i	1.8%
Cc1cccc(NC(=O)Cn2c(=O)n(CCCCCC(=O)NCc3ccccc3)c(=O)c3sccc32)c1	14.2%	nt	nt	22.4µM*	?
CCCCCN(C(=O)CCC(=O)OCC(=O)N(C)c1ccccc1)c1c(N)n(CCCC)c(=O)[nH]c1=O	-10.1%	0.8%	-4.8	i	-4.7%
CCN(CC)CCNC(=O)c1ccc(NC(=O)c2cc(-c3ccco3)nc3ccccc23)cc1	-10.0%	-0.5%	-88.6*	?	?
Cc1cc2nc(CCN(Cc3cccnc3)C(=S)Nc3ccccc3)[nH]c2cc1C	5.0%	1.4%	-50.3*	i	2.7%
N#Cc1cccnc1N1CCN(C(=O)c2cccc3c2C(=O)c2ccc(Cl)cc2S3(=O)=O)CC1	-26.5%	-0.3%	-98.5*	20µM*	?
Cc1nc(C(C)NC2CCN(c3cccc(NC(=O)c4ccncc4)c3)CC2)cs1 (centres undefined)	nt	nt	nt	i	nt
CC(=O)N1CCc2c(sc3c2c(=O)n(CCc2ccccc2)c(=O)n3CC(=O)Nc2ccccc2F)C1	?	nt	nt	i	-17.9%
Cc1[nH]c2ccccc2c1C(=O)/C=C/c1ccccc1Cl	-23.4%	-5.0%	-105.2*	?	80.9%
CCOc1ccc(C(=O)Nc2c(C(=O)Nc3ccccc3OC)oc3ccccc23)cc1OCC	10.4%	nt	nt	i	7.4%
CCOC(=O)c1c(C)oc2ncnc(N3CCN(c4cccc(Cl)c4)CC3)c12	-24.3%	nt	nt	?	?
O=C(NC1CCCCCC1)c1c(F)c(F)c(F)c(F)c1F	-4.9%	1.1%	-90.8*	i	4.7%
CC(C)CC1Nc2ncnc(N3CCN(c4ccccn4)CC3)c2N(Cc2ccc(Cl)cc2)C1=O (centres undefined)	-19.8%	-3.6%	-70.0*!	?	-17.7%
Cc1ccc(C)c(Cn2c3ccccc3c3cnn(CC(=O)NCc4ccccc4)c(=O)c32)c1	-14.3%	nt	nt	i	15.9%
COC(=O)c1nnn(CC(=O)Nc2cccc(OC)c2)c1C(=O)OC	2.1%	-8.7%	-60.8*	i	6.5%
SMILES	USP1 inh	USP2a block	IL-1B inflam inh	S2 tox	ATXN2 expr inh
C=CC[C@@H](CC(=O)NCCO)C(=O)N[C@H](COC(=O)[C@@H](CC=C)Cc1ccc(F)cc1)Cc1c[nH]c2ccccc12	?	-4.6%	-11.3	nt	?
O=C(c1ccc([N+](=O)[O-])cc1)N1CCN(Cc2ccccc2)CC1	-0.5%	5.0%	18.6	i	2.7%
O=C(NCC(c1cccs1)N1CCOCC1)c1cn(-c2ccccc2)nc1-c1ccc(F)cc1 (centres undefined)	-16.1%	-0.3%	-60.0*	i	-35.1%
O=C(NC1CC1)c1cccc(NC(=O)C2CCCCC2)c1	-13.4%	nt	14.7	i	18.4%
CCc1ccccc1NC(=O)CN1CCN(CC(=O)Nc2ccc3c(c2)OC2(CCCCC2)O3)CC1	2.5%	nt	-14.8	i	-29.5%
Cc1ccc(O)c(NC(=O)c2cc([N+](=O)[O-])ccc2Cl)c1	-4.5%	0.5%	-97.3*	i	-20.2%
COc1ccc(C2CC(=O)N3CN(C4CCCCC4)CSC3=C2C#N)c(OC)c1 (centres undefined)	2.24µM*	nt	nt	?	5.7%
CC(C)c1csc(CN2CCC(CO)(Cc3cccc(F)c3)CC2)n1	-23.9%	-4.3%	-59.0*	i	-14.1%
CN1CCCCCC1=Nc1ccc([N+](=O)[O-])cc1	10.4%	nt	1.6	i	-28.2%
O=C(Cc1ccccc1)N1CCN=C1SCc1ccc([N+](=O)[O-])cc1	-19.9%	1.4%	-54.6*	?	24.1%
CN1C(=O)C(N=Nc2ccc([N+](=O)[O-])cc2)SC1=S (centres undefined)	-20.7%	nt	-89.3*	i	-21.9%
O=C(NCCc1c[nH]c2ccccc12)C1CCC(=O)N(CCc2cccc(F)c2)C1 (centres undefined)	-22.3%	-0.6%	21.3	i	-2.3%
CNc1ccc(Br)cc(C(=O)/C=C/c2cccc(Cl)c2Cl)c1=O	?	0.1%	-55.6*	?	?
CCN(C(=O)Cn1nnc2sc3c(c2c1=O)CCC(C(C)(C)C)C3)c1cccc(C)c1 (centres undefined)	-9.6%	nt	nt	?	?
CCCc1[nH]n(-c2nc3ccccc3s2)c(=O)c1C=NCC(C)C	-2.9%	-0.3%	-58.0*	i	3.0%
CN(C)CCCN(C(=O)c1ccc(S(=O)(=O)N2CCc3ccccc32)cc1)c1nc2ccc(Cl)cc2s1	-5.9%	-2.6%	0.0	i	-15.9%
CCN1C(=O)CC(CC(=O)N2CCCCC2c2nccs2)(c2ccccc2C)C1=O (centres undefined)	nt	nt	nt	i	nt
CC1CCCCN1S(=O)(=O)c1ccc(N(C(=O)c2cnccn2)C(C(=O)NC2CCCCC2)c2cccs2)cc1 (centres undefined)	-20.9%	1.1%	-63.5*	i	0.3%
COc1cc(C(C)=O)ccc1OCC(=O)Nc1ccc(C)c(S(=O)(=O)N2CCCCCC2)c1	-17.8%	1.2%	-58.8*	?	28.2µM*
COc1ccc(CCNC(=O)CSc2cccc3cccnc23)cc1OC	-13.5%	1.1%	-97.8*	i	6.0%
COc1cccc(-c2sc3ccc(OC)cc3c2-c2ccc(OCCN(C)C)cc2)c1	?	2.0%	-62.0*	?	?
CC(C)C[C@H]1CN(CCCC[C@@H]2CNC(=O)C(=O)N2Cc2ccccc2)C(=O)C(=O)N1CCc1ccc(O)cc1	nt	nt	-8.5	i	6.4%
CCC(=O)Nc1cccc(C(=O)c2ccccc2)c1	?	-0.5%	-0.5	i	19.5%
COc1ccccc1/C=C/C(=O)c1cc(Br)ccc1OC(=O)c1ccco1	-19.4%	nt	-97.7*	?	?

Bioassay records from PubChem.
